Consider 31 compounds from PubChem BioAssay (NCATS).

Assay [1] is described as follows: qHTS of pediatric cancer cell lines to identify multiple opportunities for drug repurposing: Primary screen for SJ-GBM2 cells (AID 1347091). The gist of the method: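 Cell viability, CellTiter-Glo luminescence; 500-1,000 cells/well, 8- or 11-point titration, 48 h compound exposure at 37 degrees C, 5% CO2. Controls: DMSO neutral, bortezomib 2.3 µM final as positive.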
For orientation: qHTS replaces the single test concentration by a dilution series.

Assay [2] in a line: qHTS of pediatric cancer cell lines to identify multiple opportunities for drug repurposing: Primary screen for SK-N-MC cells (AID 1347093). An outline of the steps: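 Metabolically active cells were quantified by ATP-dependent luminescence (CellTiter-Glo, 15 min at room temperature) following 48 h treatment. Cells had been plated at 500-1,000 per well and settled for 5 h beforehand.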

Assay [3] can be described thus: qHTS of pediatric cancer cell lines to identify multiple opportunities for drug repurposing: Primary screen for BT-37 cells (AID 1347094). The gist of the method: (§1)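 Readout: CellTiter-Glo luminescence, 48 h treatment. Controls DMSO (neutral) and bortezomib 2.3 µM final (positive). Potency and efficacy taken from primary-screen concentration-response curves.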
A short description of assay [4]: qHTS of pediatric cancer cell lines to identify multiple opportunities for drug repurposing: Primary screen for NB-EBc1 cells (AID 1347095). An outline of the steps:
as §1

The nature of assay [5]: qHTS of pediatric cancer cell lines to identify multiple opportunities for drug repurposing: Primary screen for U-2 OS cells (AID 1347096). Also: nearly all actives have a fitted effect of over 50% in size. An outline of the steps:
(§2)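 Cells (500-1,000/well) rested 5 h, then received compounds for 48 h; metabolically active cells were measured by CellTiter-Glo luminescence. Final concentrations spanned up to 46 µM (MIPE, 11-point) or 0.59 nM-46 µM (NPC, 8-point) in primary screens, 11-point in follow-ups.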

Assay [6] in a line: qHTS of pediatric cancer cell lines to identify multiple opportunities for drug repurposing: Primary screen for SK-N-SH cells (AID 1347098). Also: nearly all actives have a fitted effect of over 65% in size. The gist of the method:
as §2

A short description of assay [7]: qHTS of pediatric cancer cell lines to identify multiple opportunities for drug repurposing: Primary screen for NB1643 cells (AID 1347099). Also: nearly all actives have a fitted effect of over 50% in size. An outline of the steps:
as §1

The nature of assay [8]: qHTS of pediatric cancer cell lines to identify multiple opportunities for drug repurposing: Primary screen for LAN-5 cells (AID 1347100). The gist of the method:
as §2

Assay [9] can be described thus: qHTS of pediatric cancer cell lines to identify multiple opportunities for drug repurposing: Primary screen for Saos-2 cells (AID 1347097). Also: nearly all actives have a fitted effect of over 40% in size. An outline of the steps: as §1
Assay [10] can be described thus: qHTS of pediatric cancer cell lines to identify multiple opportunities for drug repurposing: Primary screen for A673 cells (AID 1347092). Also: nearly all actives have a fitted effect of over 45% in size. The gist of the method: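 Titration-based qHTS on A673 cells: MIPE compounds spanned 11 points (0.78 nM to 46 µM final), NPC compounds 8 points (0.59 nM to 46 µM final). Viability after 48 h was measured by ATP luminescence.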

Inconclusive results are not listed. Values without a mark were called inactive. Activity calls are given as the source filed them. Calls follow the shape of the dose curve; as a rule, active = well fitted curve in the direction sought with a large enough effect; inconclusive = small, poorly fitted or top-dose-only effect, or another doubt; inactive = no such curve, though single readings can be large; an effect the other way counts as inactive or inconclusive.
Potency is read from the fitted curve at half-maximal effect.

Take `CN1CCN(c2cc3c(nn2)Oc2ccccc2N3C)CC1`: the Potency entry in assay [1], in assay [2], in assay [3], in [4], in assay [5] and in assay [6] was “inactive” throughout. In addition, the Potency entry in [7] and in assay [8] was “inactive” throughout.
For `CC(=O)c1ccc(OCC(=O)N2CCCCC2)cc1`, the Potency entry in assay [1], in [2], in [3], in [4], in [5] and in [9] was “inactive” each time. The Potency result in [6], in [7] and in [8] was “inactive” throughout.
With `CN(C)c1ccc(C(=C2C=CC(=[N+](C)C)C=C2)c2ccccc2)cc1`, the Potency was 0.0531 µM (active) in assay [2]; 0.0978 µM (active) in assay [3]; 1.33 µM (active) in assay [5]; 1.09 µM (active) in [6]; 0.133 µM (active) in assay [7].
As for `CC(C)OC(=O)c1cc(C(=O)OC(C)C)cc([N+](=O)[O-])c1`, the Potency result in [1], in [3], in assay [4], in assay [5], in [9] and in [6] was “inactive” throughout. Besides, the Potency entry in [7] and in assay [8] was “inactive” each time.
Turning to `N=C1N=C(N)c2cc3ccccc3cc21`, the Potency was 24.3 µM (active) in assay [1]; 6.86 µM (active) in [2]; 15.9 µM (active) in [3]; 25 µM (active) in assay [6]; 19.3 µM (active) in assay [7]; 24.3 µM (active) in assay [8].
Turning to `COc1cc(NC(C)CCCN)c2ncccc2c1` (centres undefined), the Potency entry in [1] and in assay [8] was “inactive” in each case. For the same compound, in assay [6], the Potency was 17.2 µM (active).
For `[O-][n+]1ccccc1SSc1cccc[n+]1[O-]`, the Potency in [2] was 0.058 µM (active); in assay [3], 3.01 µM (active); in assay [5] it was 0.231 µM (active); in assay [9], 0.092 µM (active); in [6], 0.067 µM (active); in assay [7], 0.092 µM (active).
With `C#CC1(O)CC[C@H]2[C@@H]3CCC4=CCCC[C@@H]4[C@H]3CC[C@@]21C` (some centres undefined), the Potency result in assay [1], in [3], in assay [4] and in assay [8] was “inactive” in each case. Moreover, in assay [6], the Potency was 24.4 µM (active).
As for `CN(C)c1ccc(N=NS(=O)(=O)O)cc1`, the Potency result in assay [1], in assay [3], in [4], in assay [5] and in [6] was “inactive” throughout.
On to `S=c1[nH]c2ccccc2s1`, for which the Potency result in assay [1], in [3], in [4], in [5], in [9] and in assay [6] was “inactive” throughout. Besides, in assay [8], the Potency entry is “inactive”.
As for `CC(C(=O)O)c1ccc(C(=O)c2ccccc2)s1` (centres undefined), the Potency result in [2], in assay [3], in assay [4], in [5], in assay [6] and in [7] was “inactive” in each case. Further, the Potency entry in [8] was “inactive”.
Turning to `O=Cc1ccc(O)c(O)c1O`, the Potency entry in assay [1], in [3] and in assay [4] was “inactive” each time.
In the case of `O=c1cc(-c2ccccc2)oc2ccccc12`, the Potency result in [1], in [2], in assay [4] and in assay [8] was “inactive” each time.
For the compound `Oc1c(Br)cc(Br)c2cccnc12`, the Potency is 11.9 µM (active) in assay [1], 10.6 µM (active) in [2] and 10.6 µM (active) in assay [4]. In addition, in assay [5], the Potency entry was “inactive”.
For the compound `O=c1[nH]c2ccccc2n1CCCN1CCN(C(c2ccccc2)c2ccccc2)CC1`, the Potency entry in [4], in assay [5] and in assay [7] was “inactive” each time. Besides, the Potency in assay [6] is 24.4 µM (active).
With `Nc1ccc([N+](=O)[O-])cc1O`, the Potency in assay [2] was 0.001 µM (active); in assay [4] it was 15.4 µM (active). Moreover, the Potency entry in [5] and in assay [6] was “inactive” each time.
For `O=C(O)c1ccccc1Nc1cccc(C(F)(F)F)c1`, the Potency result in assay [1], in [3], in assay [4], in assay [5], in assay [9] and in [6] was “inactive” each time. Moreover, the Potency result in assay [7] and in assay [8] was “inactive” throughout.
On to `Cc1c(C(=O)O)c(O)cc2c1C(=O)c1c(O)c([C@@H]3O[C@H](CO)[C@@H](O)[C@H](O)[C@H]3O)c(O)c(O)c1C2=O`, for which the Potency entry in assay [5], in assay [6] and in assay [7] was “inactive” throughout.
Take `Cc1cc(O)c2ccccc2c1O`: the Potency in [10] was 10.6 µM (active); in [2], 21.1 µM (active); in assay [6], 34.4 µM (active); in assay [7], 18.8 µM (active).
As to `CCOc1ccc2nc(S(N)(=O)=O)sc2c1`, the Potency result in assay [1], in assay [4], in [5], in assay [6], in [7] and in assay [8] was “inactive” in each case.
Take `Nc1ccc(O)c([N+](=O)[O-])c1`: the Potency result in assay [1], in assay [3], in [4], in assay [5] and in assay [7] was “inactive” throughout.
Regarding `C#C[C@]1(O)CC[C@H]2[C@@H]3CCc4cc(O)ccc4[C@H]3CC[C@@]21C`, in assay [2], the Potency was 4.73 µM (active). The Potency entry in [5] is “inactive”.
As to `COc1cc2c3cc1Oc1cc(ccc1O)C[C@@H]1c4c(cc(OC)c(O)c4Oc4ccc(cc4)C[C@@H]3N(C)CC2)CC[N+]1(C)C`, the Potency result in assay [1], in assay [3], in assay [4], in assay [5], in assay [9] and in assay [6] was “inactive” each time. Moreover, the Potency result in assay [7] and in assay [8] was “inactive” in each case.
`CCCCCCOc1ccccc1C(N)=O`: the Potency result in assay [1], in assay [3], in assay [4], in [5], in [6] and in assay [7] was “inactive” throughout. For the same compound, the Potency result in assay [8] was “inactive”.
Regarding `c1ccc(CCNc2nc(-c3ccccc3)cs2)cc1`, the Potency result in assay [2], in [3], in [5], in assay [7] and in assay [8] was “inactive” throughout.
`COC(=O)C1=C(C)NC(C)=C(C(=O)OCC(C)C)C1c1ccccc1[N+](=O)[O-]` (centres undefined): the Potency result in assay [1] and in assay [9] was “inactive” throughout.
With `COC(=O)C1=C(C)NC(C)=C(C(=O)OCC(C)=O)C1c1ccccc1[N+](=O)[O-]` (centres undefined), the Potency in [2] is 13.3 µM (active). Also, the Potency result in [5] and in [8] was “inactive” each time.
For `Cc1nc2ccccc2n1Cc1ccc(Cl)cc1`, the Potency result in [1] and in [5] was “inactive” in each case. Also, the Potency in [2] is 18.8 µM (active).
Consider `O=C(CS)Nc1ccccc1`, for which the Potency entry in [3], in [5] and in assay [6] was “inactive” throughout.
Turning to `CCCC(=O)OC[C@@H](OC(=O)CCC)[C@@H](OC(=O)CCC)[C@H](Cn1c2nc(=O)[nH]c(=O)c-2nc2cc(C)c(C)cc21)OC(=O)CCC`, the Potency entry in assay [1], in [5], in assay [6] and in assay [7] was “inactive” throughout.
Take `Nc1nc2ccc([N+](=O)[O-])cc2s1`: the Potency entry in assay [1], in assay [4] and in [8] was “inactive” each time.
